Mito fusion yeast: qHTS Assay for Small Molecule Inhibitors of Mitochondrial Division or Activators of Mitochondrial Fusion | S. cerevisiae fusion-defective mutant growth rescue, CellTiterGlo 48 h | Potency, µM (doses to about 46.1 µM), for inactives: at the top dose growth rescue (activation), hits mostly activators | 0.23% of 320,000 active | AID 485298, 2010; also: % of control where 0% means no effect; nearly all actives have a fitted effect of over 45% in size
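Growth-rescue viability read-out: after 48 h at the non-permissive 37C in glycerol/ethanol YPEG, yeast mitochondrial fusion mutants are measured by CellTiterGlo luminescence; compounds (23 nl pinned per well) restoring growth score as division inhibitors or fusion activators.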
MCF10A rereplic: A quantitative high throughput screen for small molecules that induce DNA re-replication in MCF 10a normal breast cells; MCF 10A DNA re-replication, Hoechst nuclear intensity, 48 h; Potency, µM (highest dose often 46.1 µM), inactives show at the highest dose activity, positive = re-replication, actives largely listed as activators; 2.9% of 350,000 active; also: % of control where 0% means no effect; nearly all actives have a fitted effect of over 50% in size
SW480 rereplic: A quantitative high throughput screen for small molecules that induce DNA re-replication in SW480 colon adenocarcinoma cells; SW480 DNA re-replication, Hoechst DNA content imaging, 48 h; Potency, µM (doses to about 46.1 µM), for inactives: at the top dose re-replication activation, hits mostly activators; 1.8% of 340,000 active; AID 624297, 2012; also: % of control where 0% means no effect; nearly all actives have a fitted effect of over 55% in size
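Cells (250 per well) received 23 nL compound or DMSO by pin tool and were kept 48 hr at 37 C, 5% CO2. Nuclei were then stained with Hoechst for 40 min and scanned for DNA content.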
A-T KAP1 phos: qHTS Assay for Identifying a Potential Treatment of Ataxia-Telangiectasia; F2112 A-T fibroblasts, KAP-1 phosphorylation AlphaLISA; neocarzinostatin DNA damage 30 min before lysis; Potency, µM (titrated, usually from 57.5 µM), for the others: top-dose activation, actives largely listed as activators; 0.19% of 320,000 active; also: % of control where 0% means no effect; nearly all actives have a fitted effect of over 45% in size
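hTERT-immortalized A-T patient fibroblasts (F2112), 500 cells/well in OPTI-MEM, 1% FBS, got compounds for 60 min, then NCS for 30 min at 37C. Lysates were then assayed for phospho-KAP-1 by AlphaLISA (anti-pKAP1 donor, anti-KAP1 acceptor beads), 6 hr at 25C.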
a7 integrin act: qHTS for Activators of Integrin-Mediated Alleviation for Muscular Dystrophy; alpha7betagal myoblasts, beta-gal FDG fluorescence, 48 h; Potency, µM (doses to about 38.3 µM), for inactives: at the highest dose activation, actives largely listed as activators; 0.064% of 350,000 active;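 also: 100% = response of the positive control SU9516; nearly all actives have a fitted effect of over 60% in size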
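alpha7betagal+/- myoblasts (passage 13, 250/well) treated 48 h at 37C with compounds at 1:260 dilution of DMSO stock. Lysed, then beta-galactosidase activity read as FDG fluorescence (ex 480/em 540) after 30 min, with pre-read for autofluorescence.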
* = called active by the depositor; ? = inconclusive; nt = no result shown; [ ] = dose if it differs, or a comment. An excerpt weighted towards active compounds, which were near 4.2% of everything screened. Calls follow the shape of the dose curve; as a rule, active = well fitted activation curve with a large enough effect; inconclusive = small, poorly fitted or top-dose-only effect; inactive = no such curve, though single readings can be large or run the other way. Potency is read from the fitted curve at half-maximal effect.

SMILES | Mito fusion yeast | MCF10A rereplic | SW480 rereplic | A-T KAP1 phos | a7 integrin act
COc1cc(NC(=O)c2cc(-c3cccnc3)nc3ccc(Br)cc23)cc(OC)c1 | -0.6% | 16.4µM* | -3.5% | -3.9% | -52.9%
CCNc1nc(NCC)nc(SCCOc2ccc(C)cc2)n1 | 6.9% | 20.6µM* | 8.2% | 13.7% | 0.0%
CCOc1ccc(N/C(SCc2cccc([N+](=O)[O-])c2)=C(/C#N)C(N)=O)cc1 | 20.7% | ? | 18.5% | 6.8% | -24.0%
Cc1ccc(OCCn2cc(/C=C(\C#N)C(=O)NCC3CCCO3)c3ccccc32)cc1 (stereo not given) | ? | 18.0% | nt | -2.6% | -19.1%
CC(C)(O)C#Cc1ccc(CN2CCN(CCc3ccccc3)C(CCO)C2)s1 (stereo not given) | -4.0% | -3.4% | 22.5% | 3.5% | 1.8%
COC(=O)c1ccc2c(c1)C(C)(C)C(/C=C/c1ccc(O)cc1)=[N+]2C | -7.6% | 7.08µM* | 6.31µM* | -2.2% | -63.5%
CC(C)=CCc1c(O)ccc(C(=O)Cc2ccccc2)c1O | 13.4% | 20.6µM* | 3.7% | 1.2% | 0.0%
CCOc1ccc(CCN2C(=O)C(=O)N([C@H](CCCN(C)Cc3ccccc3)CNCc3ccccc3)C[C@@H]2C(C)C)cc1 | -27.0% | nt | nt | 39.8µM* | nt
CC1=Nc2ccccc2/C1=C\c1sc(Nc2ccc(C)cc2)nc1O | ? | ? | 1.3µM* | -31.0% | 18.6%
COc1ccc(C(C[N+](=O)[O-])c2c(-c3ccccc3)cc3ccccn23)cc1 (stereo not given) | ? | 18.4µM* | ? | -12.2% | -33.4%
CN(C(=O)c1ccc(NC(=O)Cc2ccc(NC(=O)C3CCCN(C(=O)C4CCC4)C3)cc2)cc1)C1CCCC1 (stereo not given) | nt | ? | -1.5% | nt | 8.7%
O=C(O)C(c1ccccc1)N1C(=O)c2cccc3cccc(c23)C1=O (stereo not given) | -1.2% | 2.8% | -0.8% | 2.9% | 0.0%
CC(C)(C)C(=O)Nc1ccc(-c2nnc3n2CCCCC3)cc1 | 0.6% | -9.4% | 0.7% | 11.1% | ?
O=C1C=C(c2ccccc2)C(c2ccccc2)C1O (stereo not given) | nt | 0.3% | 0.8% | nt | ?
O=S(=O)(NCC(c1ccco1)N1CCOCC1)c1ccc(Cl)cc1 (stereo not given) | -0.1% | -0.6% | 1.2% | 1.0% | 14.1µM*
O=C(CCS(=O)(=O)c1ccccc1)N(CCCN1CCOCC1)c1nc2ccc(F)cc2s1 | -1.8% | 18.4µM* | -14.0% | 25.4% | 30.0%
CCc1ccc(N=C2NC(=O)/C(=C/c3cc(OC)c(OC)c(OC)c3)S2)cc1 | 2.2% | 11.6µM* | ? | -6.6% | -2.1%
C[C@H]1CN([C@@H](C)CO)C(=O)CCCn2cc(nn2)CO[C@@H]1CN(C)C(=O)Nc1ccc(C(F)(F)F)cc1 | nt | nt | nt | nt | 20.7%
COc1ccc(C2=Nn3c(nnc3-c3ccncc3)SC2)cc1OC | 6.3% | ? | 16.4µM* | -3.8% | -47.0%
CCN1C(=O)N/C(=C/c2ccc(C)o2)C1=O | -0.8% | ? | ? | 7.7% | 16.6%
C=CCN1CCCC1CNC(=O)c1cc(S(N)(=O)=O)cc(OC)c1OC (stereo not given) | nt | 7.4% | -0.4% | nt | nt
CCc1[nH]c(C(=O)O)c(C)c1C(=O)OC | 0.6% | 0.3% | 1.0% | 6.0% | 9.9%
Cc1ccc(S(=O)(=O)N2CCOCC2)cc1NC(=O)CSc1nnnn1C1CC1 | nt | nt | nt | nt | -1.6%
C=CCc1cccc(/C=N/NC(=O)c2ccc3nc[nH]c3c2)c1O | -5.9% | 20.6µM* | ? | 2.5% | -14.7%
CCOc1cc(CNCCSc2nnnn2C)cc(Br)c1OCc1ccccc1 | 0.4% | 14.6µM* | ? | 3.2% | -47.3%
SMILES | Mito fusion yeast | MCF10A rereplic | SW480 rereplic | A-T KAP1 phos | a7 integrin act
Cc1ccsc1C(=O)NCCc1nnc2ccccn12 | -2.8% | ? | ? | 0.3% | 0.0%
CCOC(=O)N1C(=O)[C@](CC)(c2ccccc2)N1C(=O)OCC | -0.9% | 16.4µM* | ? | 33.3% | -19.8%
CCN1C(=NCc2ccco2)N[C@@H](c2cccc(F)c2)C(C(=O)OC)=C1C | -3.4% | -5.7% | -12.3% | -16.8% | 17.2%
CCOC(=O)CSC1=C(C#N)C(c2ccccc2OC)CC(=O)N1 (stereo not given) | -0.2% | 5.17µM* | 18.4µM* | 17.2% | -39.0%
COC(=O)C(=Cc1ccccc1[N+](=O)[O-])C(=O)OC | -61.3% | 23.1µM* | ? | 17.1% | -61.2%
c1ccc(Nc2cc(Nc3ccccc3)[nH]n2)cc1 | -7.5% | -5.6% | 20.5% | -3.4% | 17.5%
COc1ccc(CCNC(=O)COC(=O)CSc2ccc(C(N)=O)cc2[N+](=O)[O-])cc1OC | nt | -5.6% | -0.4% | nt | -21.0%
COc1ccc(/C=C2\SC(=O)N(CCNC(=O)C3=COCCO3)C2=O)cc1 | -2.5% | 1.84µM* | 10.3µM* | 8.1% | -16.6%
Cc1ccccc1-c1nnc(SCC(=O)N(C)C2CCS(=O)(=O)C2)n1C (stereo not given) | nt | -2.2% | -14.4% | 12.0% | 11.7%
NC1=NC(=O)/C(=C\c2ccc(-c3ccc(Cl)cc3)o2)S1 | 1.7% | 7.31µM* | ? | 3.3% | -7.1%
O=C(N/N=C/c1ccc([N+](=O)[O-])o1)c1cc2c(ccc3ccccc32)o1 | 24.1% | 2.59µM* | ? | 1.8% | -39.2%
O=C(CSc1ncnc2c1nnn2Cc1ccccc1F)N1CCN(c2ccccc2)CC1 | 2.4% | 20.6µM* | 23.1% | -1.6% | -17.0%
Cc1cc(C(=O)N2CCCC(C(=O)c3cccc(C(F)(F)F)c3)C2)n[nH]1 (stereo not given) | 2.5% | -1.4% | 17.2% | 8.6% | -23.5%
O=C(O)c1ccc(/C=N/NC(=O)C(O)(c2ccccc2)c2ccccc2)cc1 | 0.7% | -15.3% | ? | 0.3% | 13.9%
O=c1[nH]c(=O)n(Cc2ccco2)c2c1C(C(F)(F)F)(C(F)(F)F)N=C(CCC1CCCCC1)N2 | 3.1% | 1.5% | 3.0% | -1.1% | 10.1%
O=C(CN1C(=O)c2cccc3cccc1c23)Nc1ccccc1C(=O)NCc1ccco1 | nt | 20.6µM* | 27.8% | nt | -12.2%
O=C(NCc1ccc(F)cc1)C1CCCN(c2nc3ccsc3c(=O)s2)C1 (stereo not given) | -0.6% | 11.6µM* | ? | 6.2% | 0.0%
CCOc1ccc2oc(C(=O)OCC(=O)NC(=O)NC)c(C)c2c1 | 3.7% | 14.6% | -1.8% | 0.7% | 7.08µM*
Cc1ccc(S(=O)(=O)N(C)c2ccc(C(=O)NCC(c3ccco3)N3CCCC3)cc2)cc1 (stereo not given) | nt | nt | nt | nt | 4.3%
O=C(c1ccc(N2CCCC2=O)cc1)N1CCN(c2cccc(C(F)(F)F)c2)CC1 | -7.5% | 1.0% | -5.7% | 1.3% | 16.3%
CCOC(=O)c1c(-c2ccccc2)csc1NC(=O)c1cc(S(=O)(=O)N2CCOCC2)ccc1C | -20.2% | 1.3% | -0.1% | -7.0% | 10.0%
Oc1cccc(C(O)CNCc2ccc(OCc3ccc(Cl)cc3Cl)cc2)c1 (stereo not given) | -1.7% | 14.6µM* | ? | 2.0% | -4.5%

Compound activity as filed in PubChem BioAssay.
